Our source for the outcome values is PubChem BioAssay AID977624 (Broad Institute, 2014).

The campaign covered roughly 1,800 compounds. Fewer than 10 were called active. Roughly 44% stayed inconclusive and do not appear here.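 Rule for the calls: active = compound lowering the normal-ribosome reporter at least twice as much as the humanized-ribosome reporter, growth loss under a set limit; inconclusive = no clear call, values can overlap the other calls; inactive = the rest.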 The list is a sample of the results.

The nature of the assay: growth inhibition of wild-type GFP E. coli, dose response, h34 mutant RFP, cherry-pick (AID 977624). To be noted: E. coli wild-type GFP strain growth, fluorescence, 24 h; series mostly up to 50 µM.
Take `CN(C(=O)c1ccc(F)cc1)c1ccc(OCC(=O)Nc2ccccc2C(=O)O)cc1`: the molecule was classed as inactive.

Consider `CC(CCC(=O)O)C1CC[C@@]2(C)C3C(=O)CC4C(C)(C)C(O)CC[C@]4(C)C3C(=O)C[C@]12C` (stereo not given in full), for which the result was inactive.

Regarding `CCOc1ccc2nc(SCC(=O)Nc3cccc(S(=O)(=O)NC4=NCCCCC4)c3)[nH]c2c1`, the molecule was called inactive.

On to `COc1ccc(-c2nnc(COc3ccc(Br)cc3C)o2)cc1`, for which the molecule was called inactive.

Regarding `Cc1cccc(C)c1-n1nnnc1C1(C)CCC(=O)N1Cc1cccs1` (stereo not given), the call was inactive.

Take `CCCC(=O)Nc1sc2c(c1C(=O)Nc1ccccn1)CCCC2`: the molecule was classed as inactive.

In the case of `COc1ccc(NC(=O)c2cccs2)cc1C(=O)N1CCN(c2ccccc2)CC1`, the molecule was classed as inactive.

Consider `CC(C)Nc1nnc(SCC(=O)Nc2sccc2C#N)s1`, for which the molecule was called inactive.

Turning to `COc1cc(NC(=O)c2ccc(Cl)cc2)c(OC)cc1NC(=O)CN1CCCCC1`, the outcome was inactive.

As for `CN(C)CCCN(C(=O)COc1ccc(Cl)cc1)c1nc2ccc(F)cc2s1`, the molecule was classed as inactive.

Take `Cc1cccc(CSCC(=O)N2CCN(S(=O)(=O)c3ccccc3C#N)CC2)c1`: the outcome was inactive.

Regarding `COc1cc(OC)cc(C(=O)Nc2ccc(C(=O)Nc3ccccc3OC)cc2)c1`, the molecule was called inactive.

As for `CC(C)Oc1ccc(C(=O)Nc2cccc3cccnc23)cc1`, the result was inactive.

As to `CC(C)CC#Cc1ccc2c(c1)O[C@@H](CN(C)Cc1ccccn1)[C@H](C)CN([C@H](C)CO)S2(=O)=O`, the molecule was called inactive.

Consider `CCCC(=O)Nc1cccc(C(=O)Nc2ccccc2OCC)c1`, for which the result was inactive.

`CC(C)(Nc1ccccc1)C(=O)c1ccccc1`: the call was inactive.

For the molecule `COC(=O)c1ccccc1OCCOCCOc1cccc2ccc(C)nc12`, the molecule was called inactive.

With `Nc1ccccc1Nc1ccc([N+](=O)[O-])cc1[N+](=O)[O-]`, the molecule was called inactive.

For `Cc1ccccc1CSc1nnc(-c2ccncc2)o1`, the molecule was classed as inactive.

Take `O=C(CCNc1cccc(Cl)c1)c1cccs1`: the result was inactive.

Regarding `C[C@@H]1CCCCO[C@@H](CN(C)C)[C@@H](C)CN([C@H](C)CO)C(=O)c2cc(NC(=O)Nc3cccc4ccccc34)ccc2O1`, the outcome was inactive.

Regarding `Cc1ccc(C2NC(c3ccc(C)cc3)C(C)C(=O)C2C)cc1` (stereo not given), the molecule was classed as inactive.

Take `Cc1ccc(-c2c[n+](CC(=O)OCc3ccccc3)c3n2CCC3)cc1`: the outcome was inactive.

On to `Cc1noc(C)c1NC(=O)Nc1ccc2c(c1)C(=O)N([C@@H](C)CO)C[C@H](C)[C@H](CN(C)C(=O)Nc1ccc3c(c1)OCO3)OCCCC[C@H](C)O2`, for which the molecule was called inactive.

Take `COc1ccc(-c2cc(C(=O)N(C)CCc3ccc(OC)c(OC)c3)c3ccccc3n2)cc1`: the molecule was classed as inactive.

`c1ccc(Sc2ncnc3ccccc23)cc1`: the outcome was inactive.

On to `Cc1nc(SCC(=O)Nc2ccc3c(c2)OCCO3)nc(C)c1C`, for which the molecule was classed as inactive.

`CCCN(Cc1ccco1)S(=O)(=O)c1ccc(OC)c(OC)c1`: the molecule was called inactive.

With `CCOC(=O)c1cc(C)nc(N2CCCCC2)c1C#N`, the result was inactive.

For the molecule `Cn1cc(CN2CCCC(C(=O)c3cccs3)C2)c(-c2cccc(Cl)c2)n1` (stereo not given), the molecule was called inactive.

On to `Nc1nc(-c2cc(-c3ccccc3)no2)cs1`, for which the call was inactive.

Turning to `Cc1cccc(C(=O)NCC(=O)NCCSc2ccc(Br)cc2)c1`, the molecule was classed as inactive.

For the molecule `N#CCC(=O)Nc1ccc(C(=O)OCC(=O)Nc2ccc3ccccc3c2)cc1`, the result was inactive.

As for `CCOc1cc(/C=C(\CC(=O)O)c2nc3ccccc3s2)ccc1OC`, the result was inactive.

On to `COc1ccc(-c2nc3ccc(Cl)cn3c2Cc2cccc(F)c2)cc1OC`, for which the molecule was called inactive.

`COC(=O)c1sccc1NC(=O)Cn1nnc(-c2ccccc2C)n1`: the call was inactive.

In the case of `CCOc1ccc2nc(NC(=O)CSc3nc(SC)ns3)sc2c1`, the molecule was classed as inactive.

Regarding `O=C1CN(C(=O)c2ccc(Cl)c(S(=O)(=O)N3CCc4ccccc43)c2)c2ccccc2N1`, the result was inactive.

Take `COc1ccccc1C1CCN(C(=O)c2ccco2)CC1`: the molecule was classed as inactive.

As to `Cc1ccccc1SCC(=O)OCC(=O)Nc1sccc1C(N)=O`, the outcome was inactive.

Regarding `COc1ccc(-c2csc3ncn(-c4ccc(C)cc4)c(=O)c23)cc1OC`, the molecule was classed as inactive.

As to `O=C(COC(=O)C12CC3CC(CC(O)(C3)C1)C2)NCCc1ccc(Cl)cc1`, the molecule was called inactive.

Take `CCCc1c(C(=O)Nc2ccc(OC)cc2)cnn1-c1ccccc1`: the outcome was inactive.

Regarding `C=CCn1c(SCC(=O)Nc2ccc3c(c2)OCCO3)nnc1-c1ccco1`, the call was inactive.

With `C[C@@H]1CCCCO[C@H](CN(C)C(=O)CCCN(C)C)[C@@H](C)CN([C@@H](C)CO)C(=O)c2cc(NC(=O)Nc3cccc4ccccc34)ccc2O1`, the molecule was classed as inactive.

On to `CCn1nc(Cc2cccc3ccccc23)c(C#N)c1N`, for which the call was inactive.

In the case of `O=S(=O)(NCC1CCCO1)c1ccc(-c2ccc(Cl)cc2)cc1` (stereo not given), the result was inactive.

As to `Cc1ccccc1COc1ccc(-c2nn[nH]n2)cc1`, the molecule was classed as inactive.

Take `CCc1ccc2[nH]c(C(=O)Nc3ccc4c(c3)OCO4)cc2c1`: the outcome was inactive.

For the molecule `COc1ccc(Cl)cc1NC(=O)C1Cc2ccccc2CN1S(C)(=O)=O` (stereo not given), the outcome was inactive.

Turning to `CC(C)(C)c1ccc(-c2noc(CCC(=O)NCc3ccco3)n2)cc1`, the molecule was called inactive.

For `CN(Cc1nnc(-c2ccc(F)cc2)o1)c1ccccc1`, the outcome was inactive.

With `Cc1ccc(Cn2cnc3ccccc32)cc1`, the molecule was classed as inactive.

Turning to `O=C(CSc1ccc(-c2cccnc2)nn1)N1CCCc2ccccc21`, the molecule was called inactive.

`O=C1c2ccccc2C(c2nnnn2C2CCCCC2)N1CCc1ccc(O)cc1` (stereo not given): the molecule was called inactive.

Turning to `CCOC(=O)C1CCCN(Cc2c(Cl)cccc2Cl)C1` (stereo not given), the molecule was called inactive.

In the case of `CCOc1ccc2nc(SCC(=O)Nc3nonc3C)[nH]c2c1`, the result was inactive.

For `CCCCCc1nnc(NC(=O)C2COc3ccccc3O2)s1` (stereo not given), the call was inactive.

`O=C(Cc1cccc(NC(=O)C2CCCN(C(=O)CCc3ccccc3)C2)c1)Nc1cccc(C(=O)N2CCCCC2)c1` (stereo not given): the outcome was inactive.

Regarding `CCN(CC)CCn1c(SCC(=O)Nc2cccc(OC)c2)nc2c(sc3ccccc32)c1=O`, the outcome was inactive.

In the case of `COc1ccccc1CCNC(=O)c1cccc(NC(=O)CC2SC(N3CCCCC3)=NC2=O)c1` (stereo not given), the outcome was inactive.

As to `Cc1cc(C(=O)COC(=O)CNC(=O)c2ccccc2)c(C)n1CC1CCCO1` (stereo not given), the result was inactive.

For `COc1ccc(NC(=O)c2cccc(Oc3ccc([N+](=O)[O-])cc3Cl)c2)cc1`, the molecule was called inactive.

As to `Cc1ccc(S(=O)(=O)Nc2ccc3c(c2)C(=O)N([C@@H](C)CO)C[C@@H](C)[C@H](CN(C)C(=O)c2ccccc2)OCCCC[C@@H](C)O3)cc1`, the molecule was called inactive.

With `CCOc1ccc(CN(C)C(=O)c2ccc(NS(=O)(=O)c3ccc4[nH]c(=O)[nH]c4c3)cc2)cc1`, the result was inactive.

As to `CCc1nc2ccccc2n1CCc1ccccc1`, the result was inactive.

Consider `CCc1cc(C(=O)N2CCCC(C(=O)c3cccc4ccccc34)C2)n(C)n1` (stereo not given), for which the result was inactive.

Consider `C=C(C)Cn1c(=O)c2c(nc3n2CCCN3Cc2ccccc2)n(C)c1=O`, for which the result was inactive.

With `O=C(O)CCN(Cc1ccccc1)S(=O)(=O)c1ccccc1Cl`, the molecule was classed as inactive.

Regarding `NC(=O)CSc1nc2cc([N+](=O)[O-])ccc2n1-c1cccc(C(F)(F)F)c1`, the molecule was classed as inactive.

Regarding `CCC(C(=O)NCCc1ccc(C)cc1)n1nc(C)c2c(C)n(-c3ccccc3)nc2c1=O` (stereo not given), the result was inactive.

As for `CCOc1ccccc1OCCCC(=O)N1CCN(S(=O)(=O)c2cc(F)ccc2F)CC1`, the molecule was classed as inactive.

With `CN(Cc1ccc(F)cc1)C(=O)CN1CCN(S(=O)(=O)c2ccc3c(c2)OCCCO3)CC1`, the molecule was called inactive.

On to `Cc1cccc(-c2nsc(SCC(=O)NCC3CCCO3)n2)c1` (stereo not given), for which the call was inactive.

`Cc1cc(C)n2nc(C(=O)Nc3cccc(S(=O)(=O)N(C)c4ccccc4)c3)nc2n1`: the result was inactive.

For the molecule `CC(=O)c1ccc(N2CCN(C(=O)C3CCN(S(=O)(=O)c4ccc5c(c4)CC(C)N5C(C)=O)CC3)CC2)cc1` (stereo not given), the call was inactive.

On to `Cc1cc(C)c(NC(=O)C(C)c2cccc(C(=O)c3ccccc3)c2)c(C)c1` (stereo not given), for which the outcome was inactive.

Take `COCC#Cc1ccc2c(c1)O[C@H](CN(C)C(=O)c1ccccc1)[C@@H](C)CN([C@H](C)CO)S2(=O)=O`: the outcome was inactive.

For `C=CCn1c(SCc2n[nH]c(=S)n2-c2ccccc2)nnc1-c1ccccc1`, the outcome was inactive.

As for `CC(=O)c1ccccc1OCCOCCOCCOc1ccccc1C(C)=O`, the outcome was inactive.

Consider `Brc1ccccc1CN1CCC(Cc2ccccc2)CC1`, for which the molecule was called inactive.

For `CCn1cc(CCC(=O)NCCc2ccccc2)c2ccccc21`, the molecule was classed as inactive.

As for `COc1ccccc1N(C)S(=O)(=O)c1ccc(Cl)c(C(=O)NC2=NCCS2)c1`, the outcome was inactive.

As to `O=C(COC(=O)CNC(=O)c1ccc(F)cc1)Nc1cccc(S(=O)(=O)N2CCCC2)c1`, the molecule was called inactive.

Turning to `COC(=O)c1ccc2nc(-c3cccc(Br)c3)c(Cc3ccsc3)n2c1`, the call was inactive.

`COc1cccc(C(=O)C2CCCN(C/C=C/c3ccccc3OC)C2)c1` (stereo not given): the call was inactive.

As to `O=C(NCc1ccccc1)c1cc(S(=O)(=O)N2CCCCC2)ccc1N1CCOCC1`, the result was inactive.

With `CC(=O)c1c(N2CCOCC2)nc2ccc(Cl)cc2c1-c1ccccc1`, the call was inactive.

As to `O=C(NCc1nnnn1-c1ccc(Cl)cc1)c1ccc([N+](=O)[O-])o1`, the result was inactive.

Regarding `O=C(CCC(=O)N1CCN(c2ccc(F)cc2)CC1)N1CCN(c2ccc(F)cc2)CC1`, the molecule was classed as inactive.

Consider `COc1cccc(-c2ccc(SCc3ccccn3)nn2)c1`, for which the result was inactive.

As to `CCC(C(=O)NC1CCCC1)n1c(-c2ccnc3ccccc23)nc2ccccc21` (stereo not given), the molecule was called inactive.

For the molecule `C=CCNC(=O)c1ccccc1CCc1ccccc1`, the outcome was inactive.

Take `C=CCN(CC(O)c1cccc([N+](=O)[O-])c1)C(C)CCc1ccccc1` (stereo not given): the molecule was classed as inactive.

Consider `CO[C@@H]1CN(C)C(=O)c2cc(NC(=O)C3CCCC3)ccc2OC[C@@H](C)N(C(=O)Nc2ccc(C(F)(F)F)cc2)C[C@H]1C`, for which the molecule was classed as inactive.

Regarding `COc1ccc(OC)c(CN2CCCC(C(=O)c3ccccc3SC)C2)c1` (stereo not given), the molecule was classed as inactive.

Take `CCN1CCN(c2c(Cl)cccc2NC(=O)c2ccc([N+](=O)[O-])o2)CC1`: the result was inactive.

In the case of `CCN(C(=O)CSc1cc(C)c2ccc(OC)cc2n1)C1CCS(=O)(=O)C1` (stereo not given), the molecule was called inactive.

Turning to `Cc1noc(NS(=O)(=O)c2ccc(NC(=O)c3cc(-c4ccccc4Cl)nc4ccccc34)cc2)c1C`, the result was inactive.

With `O=C(COC(=O)C1CC1)Nc1nc(-c2ccc(F)c(F)c2)cs1`, the molecule was classed as inactive.
